Reference: PubChem BioAssay (NCI)
The panel holds about 83,000 compounds, 20% with a hit somewhere; the sample as a whole holds those more often.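 Activity criterion: percent growth below 10, measured after cells in 96-well plates were exposed to a single compound concentration for 48 hours.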 Calls of active or inactive are those of the source.

Experiments:
Assay in all cases: NCI-60 one-dose screen, 48 h (100 = growth as untreated, 0 = no growth, -100 = all killed)
Conditions in all cases: 10 µM unless noted
[1] = tested on: NCI-H23 lung
[2] = tested on: NCI-H226 lung
[3] = tested on: NCI-H322M lung
[4] = tested on: HOP-62 NSCLC
[5] = tested on: NCI-H460 lung
[6] = tested on: HOP-92 NSCLC
[7] = tested on: NCI-H522 lung
[8] = tested on: A549/ATCC NSCLC
[9] = tested on: 786-0 renal
[10] = tested on: COLO 205 colon
[11] = tested on: DU-145 prostate
[12] = tested on: K-562 leukemia
[13] = tested on: MALME-3M melanoma
[14] = tested on: MDA-MB-231 breast
[15] = tested on: RXF 393 renal
[16] = tested on: SF-268 CNS
[17] = tested on: SF-295 CNS
[18] = tested on: SF-539 CNS
[19] = tested on: UACC-257 melanoma
[20] = tested on: M14 melanoma

Measured: growth

COc1ncc(-c2ccc3nc(N)n(-c4ccccc4C(F)(F)F)c(=O)c3c2)cc1S(=O)(=O)Nc1ccc(F)cc1F
inactive: [1] 30.6% | [2] 88.9% | [4] 82.4% | [5] 28.1% | [6] 25.3% | [7] 46.8% | [8] 29% | [9] 33.7% | [11] 32.3% | [12] 61.5% | [13] 76.2% | [15] 10.6% | [16] 46.1% | [17] 33.4% | [19] 82.5%
active: [3] -11.6% | [10] -66.2% | [14] -11% | [18] 6.32% | [20] 8.91%

Cn1cc(-c2nnc(-c3cn(C)c4ncc(Br)cc34)o2)c2ccccc21
inactive: [1] 90.4% | [2] 93% | [3] 97.7% | [4] 82.5% | [5] 98.2% | [6] 77.1% | [7] 57.3% | [8] 87.4% | [9] 105% | [10] 76% | [11] 103% | [12] 49.1% | [13] 75.2% | [14] 75.3% | [15] 70.8% | [16] 89.1% | [17] 89.3% | [18] 92.1% | [19] 98.5% | [20] 96.4%

O=C1C(Cl)=C(Nc2ccc3cn[nH]c3c2)C(=O)c2ccccc21
active: [1] -70.1% | [2] -4.83% | [3] -27.4% | [4] -6.04% | [5] 4.67% | [6] -80.4% | [7] -84.7% | [9] -99.4% | [10] -85.5% | [11] -100% | [12] -50% | [13] -88.7% | [14] -50.3% | [15] -95.9% | [16] -98.7% | [17] 5.88% | [20] -83.8%
inactive: [8] 39.7% | [18] 10.5% | [19] 19.3%

c1ccc2c(c1)CN(CCCN1CCOCC1)C2
inactive: [1] 99.6% | [2] 96.2% | [3] 99.7% | [4] 103% | [5] 103% | [6] 126% | [7] 98.3% | [8] 96.8% | [9] 102% | [10] 108% | [11] 107% | [12] 104% | [13] 99.7% | [14] 107% | [15] 117% | [16] 103% | [17] 97.9% | [18] 98.9% | [19] 93.9% | [20] 97%

CCCN1CC(c2ccc(OC)c(OC)c2)=C(c2cn(C(=O)OCC)c3ccccc23)C1=O
inactive: [1] 65.8% | [2] 76.8% | [3] 90.6% | [4] 45.9% | [5] 37.1% | [6] 26.2% | [7] 24% | [8] 46.3% | [9] 54.6% | [10] 41.7% | [11] 71.9% | [12] 13.3% | [13] 51.6% | [14] 43.3% | [16] 58.2% | [17] 32.4% | [18] 28.1% | [19] 90.1% | [20] 70.4%
active: [15] -0.611%

CSc1nc2sc3cc(Cl)c(Cl)cc3n2c(=N)c1C#N
inactive: [1] 84.8% | [2] 95% | [3] 104% | [4] 94.7% | [5] 98.7% | [6] 98.9% | [7] 89.4% | [8] 106% | [9] 102% | [10] 122% | [11] 107% | [12] 116% | [13] 101% | [14] 83.7% | [15] 149% | [16] 104% | [17] 99% | [18] 91.3% | [19] 99.8% | [20] 94.3%

CCOC(=O)/C(C#N)=C(\C)CCc1ccccc1
inactive: [1] 91.8% | [2] 102% | [3] 102% | [4] 84.8% | [5] 105% | [6] 81.5% | [7] 86.1% | [8] 90.3% | [9] 90.1% | [10] 132% | [11] 132% | [12] 142% | [13] 96.5% | [14] 109% | [15] 97.3% | [16] 120% | [17] 114% | [18] 91.8% | [19] 89.4% | [20] 92.2%

Cc1cc2c(C(C)C)c(O)c(O)c(C=NCc3ccoc3)c2c(O)c1-c1c(C)cc2c(C(C)C)c(O)c(O)c(C=NCc3ccco3)c2c1O
active: [12] 9.26%
inactive: [1] 23.5% | [2] 72% | [3] 44.5% | [4] 53.3% | [5] 25.5% | [6] 21% | [7] 35.4% | [8] 26.3% | [9] 62.3% | [10] 10.6% | [11] 49.1% | [13] 66.4% | [14] 31.8% | [15] 58.7% | [16] 34.9% | [17] 22% | [18] 60.2% | [19] 80.9% | [20] 65.4%
